# Values without a mark were called inactive. Results filed as inconclusive are left out. A call without a number means that no potency is given here. Calls of active or inactive are those of the source. Unless noted, calls follow the shape of the dose curve; as a rule, active = well fitted curve in the direction sought with a large enough effect in the repeat runs; inconclusive = weak or mixed curves; inactive = no such curve, though single readings can be large; an effect the other way counts as inactive or inconclusive.
# Key:
# [1] = qHTS assay for small molecules that induce genotoxicity in human embryonic kidney cells expressing luciferase-tagged ATAD5 (AID 651632); also: nearly all actives have a fitted effect of over 15% in size
# Summary of the method: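 DMSO vehicle served as the control. HEK293T reporter cells, 16 hr at 37C, then 30 min Amplite at room temperature; ATAD5 induction is measured as luciferase activity.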
# [2] = qHTS assay for small molecule agonists of the p53 signaling pathway - cell viability (AID 651633; calls by dose curve;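 also: p53RE-bla HCT reporter cells with a stable beta-lactamase p53 reporter; nearly all actives have a fitted effect of over 30% in size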)
# Summary of the method: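 p53RE-bla cells, seeded at 4,000 per well and rested 5 h at 37 C/5% CO2, received compounds in DMSO for 16 h at 37 C. CellTiter-Glo was then added, and luminescence was read after 30 min at room temperature to gauge cytotoxicity.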
# [3] = qHTS assay to test for compound auto fluorescence at 590 nm (red) in HepG2 cells (AID 720674)
# Summary of the method: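 Rose Bengal sodium served as the red fluorophore standard. HepG2 monolayers (overnight attachment, MEM with 10% FBS) were exposed to test compounds for 1 hr at 37 C and read at Ex 540/Em 590 nm.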
# [4] = qHTS assay to test for compound auto fluorescence at 535 nm (green) in HepG2 cells (AID 720675)
# [5] = qHTS assay to test for compound auto fluorescence at 460 nm (blue) in HEK293 cells (AID 720678)
# Summary of the method: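 Auto fluorescence in the blue band was quantified as triamterene equivalency. HEK293 cells were seeded at 2,000/well, dosed after a 4-5 hr attachment, and kept overnight at 37C before the 405/460 nm reading.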
# [6] = qHTS assay to test for compound auto fluorescence at 590 nm (red) in HEK293 cells (AID 720679)
# Summary of the method: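 Autofluorescence equivalency to Rose Bengal sodium, 540/590nm, in HEK293 cells exposed overnight to 23 nL compound per well.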
# [7] = qHTS assay to test for compound auto fluorescence at 535 nm (green) in HEK293 cells (AID 720680)
# [8] = qHTS assay to test for compound auto fluorescence at 460 nm (blue) in HEK293 cell free culture (AID 720681)
# Summary of the method: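 Test compounds were pinned into cell-free culture medium (DMEM with 10% FBS) and fluorescence was read directly at Ex/Em 405/460 nm. Signals were expressed as fluorescence equivalents of triamterene, with DMSO vehicle as control.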
# [9] = qHTS assay to test for compound auto fluorescence at 535 nm (green) in HEK293 cell free culture (AID 720682)
# Summary of the method: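 Read-out: 485/535 nm fluorescence intensity, calibrated against fluorescein. Medium only (DMEM + 10% FBS, no cells); test compound or DMSO vehicle added by pintool before plate reading.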
# [10] = qHTS assay to test for compound auto fluorescence at 590 nm (red) in HEK293 cell free culture (AID 720683)
# Summary of the method: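 Tox21 10K library compounds were pinned into cell-free DMEM with 10% FBS and fluorescence was read at excitation 540 nm. Activity is expressed as Rose Bengal sodium equivalency.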
# [11] = qHTS assay to test for compound auto fluorescence at 590 nm (red) in HepG2 cell free culture (AID 720684)
# Summary of the method: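 Readout: intrinsic compound fluorescence at 590 nm emission after 540 nm excitation, scaled to Rose Bengal sodium. Matrix was cell-free MEM with 10% FBS; DMSO vehicle wells served as control.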
# [12] = qHTS assay to test for compound auto fluorescence at 535 nm (green) in HepG2 cell free culture (AID 720686)
# [13] = qHTS assay to test for compound auto fluorescence at 460 nm (blue) in HepG2 cells (AID 720687)
# Summary of the method: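 Cells (2,000/well in MEM with 10% FBS) attached overnight at 37 C, then were exposed to compound or DMSO for 1 hr at 37 C, 5% CO2. Fluorescence read at Ex/Em 405/460 nm, expressed as triamterene-equivalent signal.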
# [14] = target: Glucocorticoid receptor (Homo sapiens) (UniProt P04150); test: qHTS assay to identify small molecule agonists of the glucocorticoid receptor (GR) signaling pathway (AID 720691; active = well fitted activation curve with a large enough effect in the signal ratio in the repeat runs, not every such curve was filed as active; the % refers to the signal ratio); settings: GR-bla HeLa, beta-lactamase reporter ratio, 18 h; activation: at 62.4 µM (top of the series)
# Glucocorticoid receptor (Homo sapiens), sequence (P04150 whole entry, looked up): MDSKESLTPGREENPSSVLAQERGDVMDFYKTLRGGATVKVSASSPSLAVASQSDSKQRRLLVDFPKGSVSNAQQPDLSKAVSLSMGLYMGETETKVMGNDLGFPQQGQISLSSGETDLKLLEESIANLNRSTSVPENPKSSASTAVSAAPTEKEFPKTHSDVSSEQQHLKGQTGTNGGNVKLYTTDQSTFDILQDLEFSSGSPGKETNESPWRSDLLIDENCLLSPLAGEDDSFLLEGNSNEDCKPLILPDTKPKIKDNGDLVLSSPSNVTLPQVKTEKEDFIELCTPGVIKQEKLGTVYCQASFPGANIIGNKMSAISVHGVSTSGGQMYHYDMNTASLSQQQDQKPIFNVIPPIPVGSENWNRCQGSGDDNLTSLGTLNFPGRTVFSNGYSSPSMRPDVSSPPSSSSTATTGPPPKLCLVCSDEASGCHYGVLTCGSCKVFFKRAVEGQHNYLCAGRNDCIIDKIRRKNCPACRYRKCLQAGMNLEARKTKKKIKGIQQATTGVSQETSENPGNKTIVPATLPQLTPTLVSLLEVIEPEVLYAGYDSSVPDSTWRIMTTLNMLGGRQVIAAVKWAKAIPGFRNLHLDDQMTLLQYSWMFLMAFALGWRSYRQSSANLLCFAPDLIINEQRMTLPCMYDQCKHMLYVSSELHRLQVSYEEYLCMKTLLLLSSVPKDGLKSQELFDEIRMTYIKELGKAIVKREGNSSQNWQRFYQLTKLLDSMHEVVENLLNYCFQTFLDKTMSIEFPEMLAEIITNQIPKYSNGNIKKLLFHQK
# Summary of the method: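 Compounds in DMSO, alongside positive controls, were added to GR-bla HeLa reporter cells and incubated 18 h at 37 C; GRE-driven beta-lactamase was detected by fluorescence after 2 h with FRET substrate at room temperature.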
# [15] = target: Glucocorticoid receptor (Homo sapiens) (UniProt P04150); test: qHTS assay to identify small molecule antagonists of the glucocorticoid receptor (GR) signaling pathway (AID 720692; active = well fitted inhibition curve with a large enough effect in the signal ratio in the repeat runs, not every such curve was filed as active; the % refers to the signal ratio; also: potency is read from the fitted curve at half-maximal effect)
# Summary of the method: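 In a 1536-well cell format, compounds were added 4 h after seeding GR-bla HeLa cells, together with dexamethasone at 5 nM final; reporter activity was measured by FRET-substrate fluorescence following 18 h at 37 C.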
# [16] = qHTS assay for small molecule disruptors of the mitochondrial membrane potential (AID 720635); also: potency is read from the fitted curve at half-maximal effect
# Summary of the method: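 HepG2 cells (2,000/well) attached overnight at 37C, then took compound for 1 hr at 37C, 5% CO2. Mito-MPS dye was added for 30 min; fluorescence was read at 490/535 nm (monomers) and 540/590 nm (aggregates).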
# [17] = qHTS assay to test for compound auto fluorescence at 460 nm (blue) in HepG2 cell free culture (AID 720685)
# Summary of the method: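 Cell-free plates of MEM plus 10% FBS received 23 nL compound or DMSO vehicle; blue-channel (405/460 nm) intensity scored against triamterene as reference fluorophore.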
# [18] = qHTS assay for small molecules that induce genotoxicity in human embryonic kidney cells expressing luciferase-tagged ATAD5 - cell viability (AID 651634; calls by dose curve; also: nearly all actives have a fitted effect of over 25% in size)
# Summary of the method: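 Here HEK293T cells with the ATAD5 luciferase reporter are incubated with test compounds for 15.5 hr, and cytotoxicity is then gauged by measuring protease activity in live cells using fluorescence.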
# [19] = qHTS assay for small molecule disruptors of the mitochondrial membrane potential - cell viability (AID 720634; calls by dose curve; also: nearly all actives have a fitted effect of over 20% in size; also: potency is read from the fitted curve at half-maximal effect;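 as to activity change, negative = cytotoxicity: human HepG2 liver cancer cells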)
# Summary of the method: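 Viability of HepG2 cells is scored from ATP content by luminescence; cells are exposed to compound for 1 hr at 37 C and 5% CO2, then dosed with m-MPI dye before the CellTiter-Glo reagent.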
smiles,measurement,setting,value
O=[N+]([O-])C(Br)Br,Potency,[1],inactive
same,Potency,[2],inactive
same,outcome,[3],inactive
same,Potency,[4],inactive
same,Potency,[5],inactive
same,outcome,[6],inactive
same,outcome,[7],inactive
same,Potency,[8],inactive
same,outcome,[9],inactive
same,outcome,[10],inactive
same,outcome,[11],inactive
same,Potency,[12],inactive
same,Potency,[13],inactive
same,Potency,[14],inactive
same,Potency,[15],inactive
FC(F)C(F)(F)OCC(Cn1cncn1)c1ccc(Cl)cc1Cl (centres undefined),Potency,[1],inactive
same,Potency,[2],inactive
same,Potency,[16],48.3 µM (active)
same,outcome,[3],inactive
same,Potency,[4],inactive
same,Potency,[5],inactive
same,outcome,[6],inactive
same,outcome,[7],inactive
same,Potency,[8],inactive
same,outcome,[9],inactive
same,outcome,[10],inactive
same,outcome,[11],inactive
same,Potency,[17],inactive
same,Potency,[12],inactive
same,Potency,[13],inactive
same,Potency,[14],inactive
CCO/N=C(\CC)C1=C(O)CC(c2c(C)cc(C)cc2C)CC1=O (centres undefined),Potency,[2],inactive
same,Potency,[18],inactive
same,Potency,[19],inactive
same,Potency,[16],12.2 µM (active)
same,Potency,[4],inactive
same,Potency,[5],inactive
same,outcome,[6],inactive
same,outcome,[7],inactive
same,Potency,[8],inactive
same,outcome,[9],inactive
same,outcome,[10],inactive
same,outcome,[11],inactive
same,Potency,[17],inactive
same,Potency,[12],inactive
same,Potency,[13],inactive
same,Potency,[14],inactive
same,Potency,[15],inactive
CC(Cc1ccc(O)cc1)NCC(O)c1cc(O)cc(O)c1 (centres undefined),Potency,[18],inactive
same,Potency,[19],inactive
same,Potency,[16],inactive
same,outcome,[3],inactive
same,Potency,[4],inactive
same,Potency,[5],inactive
same,outcome,[6],inactive
same,Potency,[8],inactive
same,outcome,[9],inactive
same,outcome,[10],inactive
same,outcome,[11],inactive
same,Potency,[17],inactive
same,Potency,[12],inactive
same,Potency,[13],inactive
same,Potency,[14],inactive
same,Potency,[15],inactive
CN(C)c1ccc(N)cc1,Potency,[2],inactive
same,Potency,[18],inactive
same,Potency,[19],inactive
same,Potency,[16],8.42 µM (active)
same,outcome,[3],inactive
same,Potency,[4],inactive
same,Potency,[5],inactive
same,outcome,[6],inactive
same,Potency,[8],inactive
same,outcome,[9],inactive
same,outcome,[10],inactive
same,outcome,[11],inactive
same,Potency,[17],inactive
same,Potency,[12],inactive
same,Potency,[13],inactive
CC(=O)[O-].CC(=O)[O-].O.O.O.[Pb+2],outcome,[3],inactive
same,Potency,[4],inactive
same,Potency,[5],inactive
same,outcome,[6],inactive
same,Potency,[8],inactive
same,outcome,[9],inactive
same,outcome,[11],inactive
same,Potency,[12],inactive
same,Potency,[13],inactive
[Cl-].[Cl-].[Cl-].[Yb+3],Potency,[18],inactive
same,outcome,[3],inactive
same,Potency,[4],inactive
same,Potency,[5],inactive
same,outcome,[6],inactive
same,outcome,[7],inactive
same,Potency,[8],inactive
same,outcome,[9],inactive
same,outcome,[11],inactive
same,Potency,[12],inactive
same,Potency,[13],inactive
O.O.O.O.O.O.O=S(=O)([O-])[O-].[Ni+2],Potency,[18],inactive
same,Potency,[19],inactive
same,outcome,[3],inactive
same,Potency,[4],inactive
same,Potency,[5],inactive
same,outcome,[6],inactive
same,Potency,[8],inactive
same,outcome,[9],inactive
same,outcome,[10],inactive
same,outcome,[11],inactive
same,Potency,[17],inactive
same,Potency,[12],inactive
same,Potency,[13],inactive
O=[N+]([O-])[O-].[Tl+],Potency,[18],inactive
same,outcome,[3],inactive
same,Potency,[4],inactive
same,Potency,[5],inactive
same,outcome,[6],inactive
same,Potency,[8],inactive
same,outcome,[10],inactive
same,outcome,[11],inactive
same,Potency,[12],inactive
same,Potency,[13],inactive
same,Potency,[14],inactive
CC1CCCC1,Potency,[2],inactive
same,Potency,[19],inactive
same,Potency,[14],inactive
O.O.O.O.O.O.O.O=S(=O)([O-])[O-].[Co+2],Potency,[19],inactive
same,outcome,[3],inactive
same,Potency,[4],inactive
same,Potency,[5],inactive
same,Potency,[8],inactive
same,outcome,[9],inactive
same,outcome,[10],inactive
same,outcome,[11],inactive
same,Potency,[17],inactive
same,Potency,[12],inactive
same,Potency,[13],inactive
CNN,Potency,[2],inactive
same,Potency,[18],inactive
same,Potency,[19],inactive
same,Potency,[4],inactive
same,Potency,[5],inactive
same,outcome,[6],inactive
same,Potency,[8],inactive
same,outcome,[9],inactive
same,outcome,[11],inactive
same,Potency,[17],inactive
same,Potency,[12],inactive
same,Potency,[13],inactive
Oc1ccc2[nH]cc(CCCCN3CC=C(c4ccccc4)CC3)c2c1,Potency,[2],inactive
same,Potency,[19],inactive
same,Potency,[4],inactive
same,Potency,[5],inactive
same,outcome,[6],inactive
same,outcome,[7],inactive
same,Potency,[8],inactive
same,outcome,[10],inactive
same,outcome,[11],inactive
same,Potency,[17],inactive
same,Potency,[13],inactive
same,Potency,[14],inactive
CC(=O)[O-].CC(=O)[O-].CC(=O)[O-].[Sb+3],"activity change, negative = cytotoxicity",[2],11.3% [at 8.08 µM]
same,"activity, negative = cytotoxicity",[18],20.6% [at 8.08 µM]
same,"fluorescence, relative to Rose Bengal",[3],-0.0388% [at 3.72 µM]
same,"fluorescence, % of fluorescein control",[4],-0.114% [at 3.72 µM]
same,"fluorescence, % of triamterene",[5],-0.0361% [at 3.72 µM]
same,"fluorescence, % of fluorescent control",[8],-0.0273% [at 3.72 µM]
same,activity change,[9],-0.0203% [at 3.72 µM]
same,"fluorescence, % of Rose Bengal",[11],0.0344% [at 3.72 µM]
same,"fluorescence, % of fluorescein control",[12],0.0057% [at 3.72 µM]
same,"fluorescence, % of fluorescent control",[13],0.0192% [at 3.72 µM]
CC(=O)O.CC(=O)O.CC(=O)O.CC(=O)O.CC(=O)O.CC(=O)O.CC(=O)O.O.O.[Cr].[Cr].[Cr],Potency,[18],inactive
same,outcome,[3],inactive
same,Potency,[4],inactive
same,Potency,[5],inactive
same,outcome,[6],inactive
same,outcome,[7],inactive
same,Potency,[8],inactive
same,outcome,[9],inactive
same,outcome,[10],inactive
same,outcome,[11],inactive
same,Potency,[17],inactive
same,Potency,[12],inactive
same,Potency,[13],inactive
N#Cc1sc2c(=O)c3ccccc3c(=O)c=2sc1C#N,Potency,[18],inactive
same,Potency,[19],24.3 µM (active)
same,Potency,[16],24.3 µM (active)
same,outcome,[3],inactive
same,Potency,[4],inactive
same,Potency,[5],inactive
same,outcome,[6],inactive
same,Potency,[8],inactive
same,outcome,[9],inactive
same,outcome,[11],inactive
same,Potency,[17],inactive
same,Potency,[12],inactive
same,Potency,[13],inactive
CC(=O)[O-].CC(=O)[O-].O.O.[Zn+2],Potency,[2],inactive
same,Potency,[18],inactive
same,Potency,[4],inactive
same,Potency,[5],inactive
same,outcome,[7],inactive
same,Potency,[8],inactive
same,outcome,[9],inactive
same,outcome,[10],inactive
same,outcome,[11],inactive
same,Potency,[17],inactive
same,Potency,[12],inactive
same,Potency,[13],inactive
Cc1ccccc1OP(=O)(Oc1ccccc1C)Oc1ccccc1C,Potency,[1],inactive
same,Potency,[19],9.73 µM (active)
same,Potency,[4],inactive
same,Potency,[5],inactive
same,outcome,[6],inactive
same,outcome,[7],inactive
same,Potency,[8],inactive
same,outcome,[9],inactive
same,outcome,[10],inactive
same,outcome,[11],inactive
same,Potency,[17],inactive
same,Potency,[12],inactive
same,Potency,[13],inactive
same,Potency,[14],inactive
same,Potency,[15],27.6 µM (active)

# — PubChem BioAssay (Tox21)
